An excerpt weighted towards active compounds, which were near 19% of everything screened.
IL1B secr inh – qHTS for Inhibitors of Inflammasome Signaling: IL-1-beta AlphaLISA Primary Screen; activity change, % at 57.5 µM; AID 743279, 2014; THP-1 LPS/ATP IL-1B secretion, AlphaLISA, 16 h; active compounds read low; 360,000 compounds, 4.7% hits; in the data active means activity change below about -50%; inconclusive means mostly about -30% to -49%
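THP-1 cells pretreated 1 hr with compounds (up to 57.5 uM final), then stimulated with LPS (250 ng/mL final) plus ATP (1.25 mM final); secreted IL-1B measured by AlphaLISA after 16 hr, decreased signal indicating inhibition.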
TDP1 cell CPT – qHTS for Inhibitors of human tyrosyl-DNA phosphodiesterase 1 (TDP1): qHTS in cells in presence of CPT; 420,000 compounds, 12% hits; chicken DT40 Tdp1-/-;hTDP1 cells + 20 nM CPT, ATP luminescence, 48 h; Potency, µM (highest dose often 46.2 µM), for inactives: top-dose activity change, negative = growth inhibition, usual class: inhibitors; AID 686979, 2013; further: potency means the concentration at half of the fitted maximal effect; nearly all actives have a fitted effect of over 55% in size
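Cell growth measured by CellTiter-Glo luminescence after a minimum 48 h, 37 C compound exposure with 20 nM CPT in Tdp1-knockout DT40 cells stably expressing hTDP1, seeded 400/well; qHTS titration format.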
DT40 TDP1 no CPT – qHTS for Inhibitors of human tyrosyl-DNA phosphodiesterase 1 (TDP1): qHTS in cells in absence of CPT; DT40 Tdp1-/- hTDP1 cells, no CPT, ATP luminescence, 48 h; Potency, µM (highest dose often 46.2 µM), for the others: top-dose activity change, negative = growth inhibition, hits mostly inhibitors; 420,000 compounds, 15% hits; AID 686978, 2013; further: potency means the concentration at half of the fitted maximal effect; nearly all actives have a fitted effect of over 55% in size
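Readout: luminescence from CellTiter-Glo after 30 min in the dark at RT. Cells: DT40 Tdp1-/- with stable hTDP1, 400/well. Exposure: compounds alone, ≥48 hr, 37 °C.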
ELG1 repair inh – qHTS screen for small molecules that inhibit ELG1-dependent DNA repair in human embryonic kidney (HEK293T) cells expressing luciferase-tagged ELG1 | HEK293T ELG1-luciferase reporter, luminescence, 16 h; DNA damage induced by 5-fluorouridine | Potency, µM (top dose mostly 46.1 µM), for the others: top-dose activity change, negative = inhibition, hits mostly inhibitors | 330,000 compounds, 2.3% hits | AID 504467, 2011; further: potency means the concentration at half of the fitted maximal effect; nearly all actives have a fitted effect of over 55% in size
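DMSO vehicle served as the neutral condition. Each well held 2,000 cells given 5-fluorouridine plus compound; after 16 hr at 37 °C/5% CO2, ONE-Glo was added and luciferase measured 30 min later.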
HT1080NT lethal – qHTS for induction of synthetic lethality in tumor cells producing 2HG: qHTS for the HT-1080-NT fibrosarcoma cell line. HT-1080-NT fibrosarcoma viability, CellTiter-Glo ATP luminescence, 48 h. Potency, µM (titrated, usually from 46.1 µM), for the others: top-dose activity, negative = less viability, actives largely listed as cytotoxic. 360,000 compounds, 1.6% hits. AID 686970, 2013;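 further: NT is the 2HG producing partner of a matched IDH1 knockdown line; potency means the concentration at half of the fitted maximal effect; 0% = DMSO-treated cells and -100% = media-only wells without cells; nearly all actives have a fitted effect of over 55% in size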
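Fibrosarcoma NT cells, 750 per well in 5% FBS RPMI, were exposed to compound for 48 hours. Viability: CellTiter-Glo luminescence.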
HT1080 IDH1KD tx – qHTS for induction of synthetic lethality in tumor cells producing 2HG: qHTS for the HT-1080-IDH1KD cell line; HT-1080 IDH1 knockdown viability, ATP luminescence, 48 h; Potency, µM (titrated, usually from 46.1 µM), without a hit: top-dose activity, negative = toxicity, hits mostly cytotoxic; 360,000 compounds, 2% hits;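 further: potency means the concentration at half of the fitted maximal effect; 0% = DMSO wells and -100% = cell-free medium wells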
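IDH1KD HT-1080 cells, 750/well, RPMI + 5% FBS; compound pinned after 2 h settling; 48 h, 37 °C; CellTiter-Glo luminescence; % activity normalised to DMSO and no-cell wells; curves fitted, classed by r2 and efficacy.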
* hit, by the source's call; ? = inconclusive; / = not tested or not shown; [ ] = remark or other dose. Unless noted, the call rests on the fitted dose curve; in most records, active means well fitted curve in the direction sought with a large enough effect; inconclusive means small, poorly fitted or top-dose-only effect, or another doubt; inactive means no such curve, though single readings can be large; an effect the other way counts as inactive or inconclusive. Unless noted, on the % scale 0 is the no-effect control and ±100 the full control effect.

SMILES	IL1B secr inh	TDP1 cell CPT	DT40 TDP1 no CPT	ELG1 repair inh	HT1080NT lethal	HT1080 IDH1KD tx
COc1cccc(C(=O)NCCNC(=O)c2ccc(C)nc2)c1	24	3%	-2%	-4%	9%	4%
O=C(O)c1ccccc1N=Cc1c(O)n(-c2nccs2)c(=O)c2ccccc12	40	?	-29%	?	-4%	-1%
COc1ccc(OC)c(N2Cc3cc(C)c(C)cc3C2)c1	-1	?	26µM*	15%	-7%	3%
COc1ccc(N(CCCN2C(=O)c3cccc4cccc(c34)C2=O)C(=O)c2cccs2)cc1	31	?	?	?	-15%	-22%
OC(c1ccccc1)c1nc(-c2cccs2)cs1 (stereo not drawn)	-3	?	-26%	/	-9%	18%
O=C(NCCS(=O)(=O)N1CCN(c2cccc(Cl)c2)CC1)c1cc(=O)c2ccccc2o1	-4	?	2.1µM*	-3%	2%	6%
COc1cc(C(=O)Nc2ccc3c(c2)nc(C)n3C)cc(OC)c1OC	41	4.1µM*	3.3µM*	?	6.5µM*	9.2µM*
COc1ccc(OCC(=O)N(Cc2cccs2)C2CCS(=O)(=O)C2)cc1 (stereo not drawn)	9	-2%	1%	10%	3%	-3%
Cc1c(C(=O)N2CC3CCC2C3)sc2ncnc(NCc3ccco3)c12 (stereo not drawn)	/	7%	-27%	/	/	/
Cc1cccc(NC(=O)Cn2c(=O)nc(-c3ccccc3)c3ccccc32)c1C	/	?	21µM*	/	/	/
COc1ccc(CCn2c(C(C)C)nc3c(c(=O)c4ccccc4n3C)c2=O)cc1	-3	16µM*	12µM*	16µM*	-7%	?
Cc1ccc(NC(=O)CC2Oc3ccc(C)cc3NC2=O)c(C)c1 (stereo not drawn)	9	?	21µM*	-23%	1%	-13%
N#CCCn1c(=O)c(-c2cccs2)nc2cnc(OCc3ccccc3)nc21	/	14%	-9%	/	/	/
O=C(CCn1nc(-c2ccccc2)c2ccccc2c1=O)N1CCN(c2ccccc2)CC1	?	16µM*	23µM*	?	-22%	-13%
O=C(CCCn1c(=S)[nH]c2cc3c(cc2c1=O)OCO3)N1CCN(c2ccccc2)CC1	-27	?	?	-3%	5%	1%
CCn1c(COc2ccc(C)cc2)nc2ccccc21	-76*	?	?	?	-7%	-19%
Cc1ccc(-n2nnnc2Sc2nc([N+](=O)[O-])nn2C)cc1C	-77*	?	?	?	-24%	?
CC1CN(C(=O)COC(=O)c2cc(=O)[nH]c3ccccc23)CC(C)O1 (stereo not drawn)	2	2%	3%	/	2%	15%
CC(C)(C)C1CCC(CN2C(Nc3ccccc3)=NC[C@@H]2Cc2ccccc2)CC1 (stereo partly drawn)	?	23µM*	13µM*	-9%	-17%	-25%
O=C(COc1ccc2ccc(=O)oc2c1)Nc1ccc(N2CCCCC2)cc1	-20	?	18µM*	3%	1%	5%
COc1ccc(C)cc1-n1nnnc1SCC(=O)c1ccc2c(c1)OCCO2	-13	18µM*	?	7%	0%	-5%
Fc1cccc(/C=N/Nc2nc3ccccc3[nH]2)c1	-91*	?	?	?	?	?
O=c1ccc2cc(O)c(O)cc2o1	19	16µM*	?	2%	?	?
CCCCOC(=O)c1ccc(NC(=O)CSc2nc3c(c(=O)[nH]2)CCCC3)cc1	/	?	13µM*	/	/	/
O=S1(=O)CC(N2CCC(Cc3ccccc3)CC2)CN1Cc1ccc(F)cc1 (stereo not drawn)	-2	26µM*	13µM*	/	-21%	?
SMILES	IL1B secr inh	TDP1 cell CPT	DT40 TDP1 no CPT	ELG1 repair inh	HT1080NT lethal	HT1080 IDH1KD tx
CCCCN(CCCC)c1ccc(Cn2ccc3ccccc32)cc1	/	7.9µM*	8.9µM*	/	/	/
O=C(Nc1ccccc1N1CCCC1)c1cc(Cl)ccc1Cl	29	-15%	-30%	2%	4%	1%
COc1ccc(-c2csc3ncnc(N4CCN(S(=O)(=O)c5ccc(C(C)=O)cc5)CC4)c23)cc1	-74*	?	?	?	-26%	?
O=C(NCc1ccccc1Cl)c1ccc2nc([C@H]3C[C@H](O)[C@@H](CO)O3)[nH]c2c1	15	-7%	-3%	/	18%	2%
Cn1c(=O)c2c(nc(NCc3ccco3)n2C)n(C)c1=O	19	-21%	-42%	2%	8%	-7%
CCOC(=O)c1c(C)[nH]c(C)c1S(=O)(=O)N1CCCC(C(=O)N2CCN(c3cccc(Cl)c3)CC2)C1 (stereo not drawn)	/	21µM*	21µM*	/	/	/
c1ccc(C2CCCN(Cc3nc(CC4CC4)no3)CC2)cc1 (stereo not drawn)	-3	-12%	-19%	?	-5%	-12%
COc1cc(S(=O)(=O)n2c(C)nc3ccccc32)ccc1F	32	?	?	-1%	?	?
CCOc1ccc(NC(=O)CCc2nc3cccnc3n2Cc2ccc(OC)cc2)cc1	/	-2%	?	/	/	/
COC(=O)C1=CN(Cc2ccc(C)cc2)C=C(C(=O)OC)C1c1ccc(F)c(F)c1	-27	?	23µM*	-2%	-15%	-25%
CCC1CCCCN1CCCNC(=O)CSc1nc2nc(C)c(Cc3ccc(C)cc3)c(C)n2n1 (stereo not drawn)	?	23µM*	?	-16%	?	?
CCOC(=O)C(=O)N1CCN(c2cc3c(cc2[N+](=O)[O-])n(C)c(=O)n3C)CC1	25	-7%	-2%	-12%	7%	3%
CCc1ccccc1NC(=S)N=Nc1c(O)n(C)c2ccc(S(=O)(=O)N3CCOCC3)cc12	0	5.2µM*	5.8µM*	?	-12%	-22%
Cc1cccc(C(=O)Oc2ccccc2/C=N/Nc2ccc([N+](=O)[O-])cc2)c1	-6	29µM*	16µM*	?	-14%	-10%
